In PubChem BioAssay (EPA / NIEHS) one finds outcome and AC50 data, which are given here for four molecules.

For test [1], the target named is human Peroxisome Proliferator-activated Receptor delta (PPARd), PPARD (gene 5467) (UniProt Q03181). As to the kind of experiment: ATG_PPARd_TRANS: Attagene TRANS-FACTORIAL HepG2 Assay for human Peroxisome Proliferator-activated Receptor delta (PPARd) (AID 2283002; active means hit-call score of the fitted dose curve at least 0.9, where 1 is the maximum). A digest of the protocol: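 Measured quantity: GAL4-UAS reporter transcript induction in HepG2 after 24 h chemical dosing, with NR-Gal4 chimeras supplied by transient transfection. Detection by RT-PCR and capillary electrophoresis; upward fit against DMSO.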

Read-out in test [2]: Intercellular Adhesion Molecule 1 (ICAM1), ICAM1 (gene 3383)
As to the kind of experiment: BSK_3C_ICAM1: BioMAP Diversity Plus: 3C Assay for Intercellular Adhesion Molecule 1 (ICAM1) Biomarker Activity (AID 2283003). The settings on record: primary human endothelial cells (HUVEC); actives raise or lower the signal. A digest of the protocol:
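Using DMSO as baseline, bidirectional curve fitting was applied to ICAM-1 ELISA signals from HUVEC in the 3C system, measured 24 h after compound addition.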

Test [3] in a line: BSK_3C_Proliferation: Cell Proliferation Assessment in the BioMAP Diversity Plus: 3C Assay (AID 2283006). Conditions: primary human endothelial cells (HUVEC). A digest of the protocol: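 Measured here: sulforhodamine B (0.1%) staining of TCA-fixed sub-confluent umbilical vein endothelial cultures 48 h post-dosing, absorbance 560 nm. DMSO served as negative control and baseline; both signal gain and loss were modelled.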

In test [4] the target is Peroxisome proliferator-activated receptor gamma (Homo sapiens) (UniProt P37231). As to the kind of experiment: ATG_PPARg_TRANS: Attagene TRANS-FACTORIAL HepG2 Assay for human Peroxisome Proliferator-activated Receptor-gamma (PPARg) (AID 2283007; active means hit-call score of the fitted dose curve at least 0.9, where 1 is the maximum). The procedure, abridged: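 A TRANS-format multiplexed reporter assay measures activity of an exogenous chimeric NR-Gal4 protein in HepG2 cells. After 24 h of chemical exposure, reporter transcripts are amplified, fluorescently labelled and sized by capillary electrophoresis, with gain of signal scored against DMSO.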
Sequence of Peroxisome proliferator-activated receptor gamma (Homo sapiens) (P37231 whole entry, looked up, the tested form may be a part): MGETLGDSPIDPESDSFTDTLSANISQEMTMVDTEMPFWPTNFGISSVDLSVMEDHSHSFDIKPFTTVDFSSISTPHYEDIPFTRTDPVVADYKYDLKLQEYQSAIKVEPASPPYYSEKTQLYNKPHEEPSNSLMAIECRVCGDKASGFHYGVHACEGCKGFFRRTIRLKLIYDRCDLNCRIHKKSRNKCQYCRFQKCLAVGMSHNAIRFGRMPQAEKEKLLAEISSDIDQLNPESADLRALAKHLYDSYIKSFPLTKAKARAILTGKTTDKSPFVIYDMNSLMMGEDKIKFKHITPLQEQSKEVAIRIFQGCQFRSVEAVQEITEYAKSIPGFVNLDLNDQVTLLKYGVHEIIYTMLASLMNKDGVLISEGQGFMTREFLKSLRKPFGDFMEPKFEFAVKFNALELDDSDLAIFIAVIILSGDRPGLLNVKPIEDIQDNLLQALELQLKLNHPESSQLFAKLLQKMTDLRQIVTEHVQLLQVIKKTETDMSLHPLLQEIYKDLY

The target of test [5] is human Retinoic Acid Receptor gamma (RARg), RARG (gene 5916) (UniProt P13631). As to the kind of experiment: ATG_RARg_TRANS: Attagene TRANS-FACTORIAL HepG2 Assay for human Retinoic Acid Receptor gamma (RARg) (AID 2283009; active means hit-call score of the fitted dose curve at least 0.9, where 1 is the maximum). The procedure, abridged: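 Gain-of-signal relative to DMSO is reported from fluorescent capillary electrophoresis of RT-PCR reporter products. These came from HepG2 cells expressing transfected RARg-GAL4 chimeras with UAS reporters, harvested 24 h after dosing.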
Sequence of human Retinoic Acid Receptor gamma (RARg), RARG (gene 5916) (P13631 whole entry, looked up, the tested form may be a part): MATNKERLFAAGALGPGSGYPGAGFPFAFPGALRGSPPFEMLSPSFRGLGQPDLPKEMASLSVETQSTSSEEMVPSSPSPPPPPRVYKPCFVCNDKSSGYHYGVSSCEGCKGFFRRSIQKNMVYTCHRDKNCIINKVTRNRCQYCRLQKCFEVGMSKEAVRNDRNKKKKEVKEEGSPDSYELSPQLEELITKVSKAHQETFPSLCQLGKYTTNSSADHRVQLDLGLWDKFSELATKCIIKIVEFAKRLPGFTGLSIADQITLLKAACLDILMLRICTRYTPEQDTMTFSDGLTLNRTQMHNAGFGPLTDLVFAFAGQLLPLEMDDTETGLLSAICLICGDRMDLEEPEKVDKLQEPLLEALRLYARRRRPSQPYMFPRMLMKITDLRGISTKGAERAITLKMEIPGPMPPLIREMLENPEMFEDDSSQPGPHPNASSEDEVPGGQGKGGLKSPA

Read-out in test [6]: E-selectin (Homo sapiens) (UniProt P16581)
As to the kind of experiment: BSK_3C_Eselectin: BioMAP Diversity Plus: 3C Assay for Eselectin Biomarker Activity (AID 2283015).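 Further: cell surface E-selectin protein quantified by ELISA 24 h after dosing.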 Conditions: primary human endothelial cells (HUVEC); actives raise or lower the signal. The procedure, abridged: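 Primary human umbilical vein endothelial cells (3C system) were dosed with chemical and cell-surface E-selectin measured by ELISA 24 h later. Bidirectional curve fitting used DMSO as negative control and baseline.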

Read-out in test [7]: Interleukin-1 alpha (IL1a), IL1A (gene 3552)
As to the kind of experiment: BSK_BE3C_IL1a: BioMAP Diversity Plus: BE3C Assay for Interleukin-1 alpha (IL1a) Biomarker Activity (AID 2283016). Conditions: primary human bronchial epithelial cells; actives raise or lower the signal. A digest of the protocol:
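Measured in human lung primary bronchial epithelial cells: IL-1a by ELISA at 24 h after dosing, with bidirectional fitting against DMSO.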

Read-out in test [8]: Monocyte Chemoattractant Protein-1 (MCP1), CCL2 (gene 6347)
As to the kind of experiment: BSK_3C_MCP1: BioMAP Diversity Plus: 3C Assay for Monocyte Chemoattractant Protein-1 (MCP1) Biomarker Activity (AID 2283017). The settings on record: primary human endothelial cells (HUVEC); actives raise or lower the signal. A digest of the protocol:
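Primary human umbilical vein endothelial cells (3C system) were exposed to test chemical for 24 h, after which MCP-1 was quantified by ELISA. Activity was fitted bidirectionally against DMSO as negative control and baseline.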

Read-out in test [9]: Monocyte Chemoattractant Protein-1 (MCP1), CCL2 (gene 6347)
As to the kind of experiment: BSK_4H_MCP1: BioMAP Diversity Plus: 4H Assay for Monocyte Chemoattractant Protein-1 (MCP1) Biomarker Activity (AID 2283018). Conditions: primary human endothelial cells (HUVEC); actives raise or lower the signal. A digest of the protocol:
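Primary human umbilical vein endothelium is exposed to chemical for 24 h before MCP-1 is assayed by ELISA. Concentration-response fitted bidirectionally relative to DMSO.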

Read-out in test [10]: Human Leukocyte Antigen - DR isotype (HLADR), HLA-DRA (gene 3122)
As to the kind of experiment: BSK_3C_HLADR: BioMAP Diversity Plus: 3C Assay for Human Leukocyte Antigen - DR isotype (HLADR) Biomarker Activity (AID 2283019). The settings on record: primary human endothelial cells (HUVEC); actives raise or lower the signal. The procedure, abridged: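 Primary human umbilical vein endothelial cells (3C system) were dosed with compound and cell-surface HLA-DR was quantified by ELISA at 24 h. Activity was fitted bidirectionally against DMSO as negative control and baseline.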

Read-out in test [11]: Interleukin-8 (IL8), CXCL8 (gene 3576)
As to the kind of experiment: BSK_3C_IL8: BioMAP Diversity Plus: 3C Assay for Interleukin-8 (IL8) Biomarker Activity (AID 2283020). The settings on record: primary human endothelial cells (HUVEC); actives raise or lower the signal. The procedure, abridged: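 Using DMSO-treated wells as the baseline, bidirectional curve fitting was applied to ELISA-measured IL-8 from human umbilical vein endothelial cultures sampled 24 h after compound addition.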

Read-out in test [12]: Monokine induced gamma interferon (MIG), CXCL9 (gene 4283)
As to the kind of experiment: BSK_3C_MIG: BioMAP Diversity Plus: 3C Assay for Monokine induced gamma interferon (MIG) Biomarker Activity (AID 2283021). The settings on record: primary human endothelial cells (HUVEC); actives raise or lower the signal. A digest of the protocol: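 ELISA-measured MIG in dosed HUVEC 3C cultures at 24 h, analysed by bidirectional fitting with DMSO defining baseline activity.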

The target in test [13] is human Peroxisome Proliferator-activated Receptor alpha (PPARa), PPARA (gene 5465) (UniProt Q07869). As to the kind of experiment: ATG_PPARa_TRANS: Attagene TRANS-FACTORIAL HepG2 Assay for human Peroxisome Proliferator-activated Receptor alpha (PPARa) (AID 2283001; active means hit-call score of the fitted dose curve at least 0.9, where 1 is the maximum;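 on AC50: potency for gain of reporter signal over DMSO so agonist or activator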). The procedure, abridged:
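Exposure: 24 h, transiently transfected HepG2 cells. Endpoint: GAL4-UAS reporter mRNA, RT-PCR with capillary electrophoresis fluorescence. Baseline: DMSO; increases fitted.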

In test [14] the target is human Retinoic Acid Receptor beta (RARb), RARB (gene 5915) (UniProt P10826). As to the kind of experiment: ATG_RARb_TRANS: Attagene TRANS-FACTORIAL HepG2 Assay for human Retinoic Acid Receptor beta (AID 2283004; active means hit-call score of the fitted dose curve at least 0.9, where 1 is the maximum). A digest of the protocol: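 HepG2 cells transiently transfected with multiplexed GAL4-UAS reporter units expressing chimeric NR–Gal4 fusions; 24 h compound exposure. Reporter mRNA quantified by RT-PCR, 6-FAM labelling, HpaI digestion and capillary electrophoresis; gain-of-signal fitted against DMSO baseline.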
Sequence of human Retinoic Acid Receptor beta (RARb), RARB (gene 5915) (P10826 whole entry, looked up, the tested form may be a part): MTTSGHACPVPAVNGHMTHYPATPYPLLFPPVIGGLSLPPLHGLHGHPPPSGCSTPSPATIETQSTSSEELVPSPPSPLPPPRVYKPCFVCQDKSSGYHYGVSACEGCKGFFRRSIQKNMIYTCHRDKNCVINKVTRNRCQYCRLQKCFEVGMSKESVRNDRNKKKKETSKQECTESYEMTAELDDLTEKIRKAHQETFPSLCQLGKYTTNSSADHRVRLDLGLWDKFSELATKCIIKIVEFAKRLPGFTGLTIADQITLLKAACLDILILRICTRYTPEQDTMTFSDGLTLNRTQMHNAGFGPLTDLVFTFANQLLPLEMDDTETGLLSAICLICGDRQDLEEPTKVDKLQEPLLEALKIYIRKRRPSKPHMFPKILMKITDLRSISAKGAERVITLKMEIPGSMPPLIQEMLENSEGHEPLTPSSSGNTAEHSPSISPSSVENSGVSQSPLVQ

For test [15], the target named is Retinoic acid receptor alpha (Homo sapiens) (UniProt P10276). As to the kind of experiment: ATG_RARa_TRANS: Attagene TRANS-FACTORIAL HepG2 Assay for human Retinoic Acid Receptor alpha (RARa) (AID 2283005; active means hit-call score of the fitted dose curve at least 0.9, where 1 is the maximum). The procedure, abridged: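 HepG2 cells transiently transfected with multiple reporter units expressing chimeric RARα-GAL4 fusion, with GAL4-UAS-driven reporters. After 24 h compound exposure, reporter mRNA induction quantified by RT-PCR and capillary electrophoresis with fluorescent labeling; gain-of-signal fitted relative to DMSO control.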
Sequence of Retinoic acid receptor alpha (Homo sapiens) (P10276 whole entry, looked up, the tested form may be a part): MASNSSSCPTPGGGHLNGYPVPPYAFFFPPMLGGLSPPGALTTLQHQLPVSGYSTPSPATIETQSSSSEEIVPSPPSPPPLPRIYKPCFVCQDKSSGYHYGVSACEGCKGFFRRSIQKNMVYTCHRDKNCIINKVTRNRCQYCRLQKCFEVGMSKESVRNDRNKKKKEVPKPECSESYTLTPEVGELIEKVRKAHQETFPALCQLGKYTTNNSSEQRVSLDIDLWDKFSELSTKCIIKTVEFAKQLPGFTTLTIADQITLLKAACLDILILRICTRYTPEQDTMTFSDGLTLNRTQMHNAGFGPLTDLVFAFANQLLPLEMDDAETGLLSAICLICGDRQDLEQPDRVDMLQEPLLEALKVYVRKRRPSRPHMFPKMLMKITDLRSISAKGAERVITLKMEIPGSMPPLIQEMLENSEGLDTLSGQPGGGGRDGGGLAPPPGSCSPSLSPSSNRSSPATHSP

Test [16] deals with human RAR-related Orphan Receptor gamma (RORg), RORC (gene 6097) (UniProt P51449). As to the kind of experiment: ATG_RORg_TRANS: Attagene TRANS-FACTORIAL HepG2 Assay for human RAR-related Orphan Receptor gamma (RORg) (AID 2283011; active means hit-call score of the fitted dose curve at least 0.9, where 1 is the maximum). The procedure, abridged:
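Readout: reporter transcript induction (RT-PCR, fluorescent primer extension, capillary electrophoresis) after 24 h compound exposure of transiently transfected HepG2 cells carrying a RORg-Gal4 chimera and GAL4-UAS reporters; DMSO served as baseline, with increasing signal fitted.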

Test [17] concerns the target Retinoic acid receptor RXR-alpha (Homo sapiens) (UniProt P19793). As to the kind of experiment: ATG_RXRa_TRANS: Attagene TRANS-FACTORIAL HepG2 Assay for human Retinoid X Receptor alpha (RXRa) (AID 2283012; active means hit-call score of the fitted dose curve at least 0.9, where 1 is the maximum). A digest of the protocol:
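Chimeric NR-GAL4 trans-activation in HepG2, 24 h treatment; reporter transcripts quantified by fluorescence on capillary electrophoresis, analysed for upward change from DMSO.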

Test [18] concerns the target human Retinoid X Receptor beta (RXRb), RXRB (gene 6257) (UniProt P28702). As to the kind of experiment: ATG_RXRb_TRANS: Attagene TRANS-FACTORIAL HepG2 Assay for human Retinoid X Receptor beta (RXRb) (AID 2283013; active means hit-call score of the fitted dose curve at least 0.9, where 1 is the maximum). The procedure, abridged: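 After a 24 h incubation with test chemical, transfected HepG2 cells carrying NR-Gal4 fusions and GAL4-UAS reporter transcription units yield RNA whose reporter cDNA is FAM-labelled, HpaI-cut and sized by capillary electrophoresis; increases over DMSO are scored.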

Test [19] addresses Nuclear receptor subfamily 1 group I member 2 (Homo sapiens) (UniProt O75469). As to the kind of experiment: ATG_PXR_TRANS: Attagene TRANS-FACTORIAL HepG2 Assay for human Pregnane X Receptor (PXR) (AID 2283008; active means hit-call score of the fitted dose curve at least 0.9, where 1 is the maximum). The procedure, abridged:
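Transient HepG2 transfectants carrying multiplexed reporter transcription units; PXR activity read through a Gal4 chimera. 24 h exposure. RT-PCR/CE fluorescence; upward curve fit referenced to DMSO.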

Values joined by “and” are separate entries in the source; they are usually repeats but may differ in a detail not shown here. Equal entries are not always repeated. Records with an inconclusive call do not appear. Some structures have more than one record in an assay (separate samples or runs), and their calls can disagree. Active and inactive are the calls of the source. How the source made its calls, unless noted: active means hit-call score of the fitted dose curve at least 0.9, where 1 is the maximum; inactive means score below 0.9.

The AC50 is the midpoint of the concentration-response curve, whichever way the signal moves.

Sequence of Retinoic acid receptor RXR-alpha (Homo sapiens) (P19793 whole entry, looked up, the tested form may be a part): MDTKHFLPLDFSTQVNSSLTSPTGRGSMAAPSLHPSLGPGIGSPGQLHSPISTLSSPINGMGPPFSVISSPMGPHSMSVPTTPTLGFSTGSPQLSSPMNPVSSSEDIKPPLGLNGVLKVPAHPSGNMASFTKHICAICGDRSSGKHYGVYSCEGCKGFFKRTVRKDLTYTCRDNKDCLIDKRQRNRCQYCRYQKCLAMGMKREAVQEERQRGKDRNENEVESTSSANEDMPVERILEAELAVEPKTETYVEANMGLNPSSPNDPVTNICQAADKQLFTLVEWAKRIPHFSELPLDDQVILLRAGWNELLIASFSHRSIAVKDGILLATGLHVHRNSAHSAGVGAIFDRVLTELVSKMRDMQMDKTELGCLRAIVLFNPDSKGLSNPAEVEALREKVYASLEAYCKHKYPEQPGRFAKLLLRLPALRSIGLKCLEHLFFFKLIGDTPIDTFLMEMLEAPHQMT
Sequence of E-selectin (Homo sapiens) (P16581 whole entry, looked up): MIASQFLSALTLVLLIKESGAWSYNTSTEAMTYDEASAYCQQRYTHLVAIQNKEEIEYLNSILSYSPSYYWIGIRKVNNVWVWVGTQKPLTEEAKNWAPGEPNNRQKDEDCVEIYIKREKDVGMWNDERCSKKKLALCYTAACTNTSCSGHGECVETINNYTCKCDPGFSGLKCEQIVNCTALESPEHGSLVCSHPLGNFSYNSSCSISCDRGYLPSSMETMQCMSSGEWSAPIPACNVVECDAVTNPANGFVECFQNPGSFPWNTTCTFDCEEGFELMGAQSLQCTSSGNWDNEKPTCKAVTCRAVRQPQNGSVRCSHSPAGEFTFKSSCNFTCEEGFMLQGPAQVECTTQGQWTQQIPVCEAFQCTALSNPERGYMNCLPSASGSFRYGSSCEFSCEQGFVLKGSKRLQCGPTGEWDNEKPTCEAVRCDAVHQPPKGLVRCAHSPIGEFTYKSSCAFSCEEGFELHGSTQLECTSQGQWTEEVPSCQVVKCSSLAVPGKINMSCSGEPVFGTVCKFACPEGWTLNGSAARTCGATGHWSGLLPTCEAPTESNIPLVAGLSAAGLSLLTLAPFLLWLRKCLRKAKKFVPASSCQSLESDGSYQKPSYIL
Sequence of human Peroxisome Proliferator-activated Receptor alpha (PPARa), PPARA (gene 5465) (Q07869 whole entry, looked up, the tested form may be a part): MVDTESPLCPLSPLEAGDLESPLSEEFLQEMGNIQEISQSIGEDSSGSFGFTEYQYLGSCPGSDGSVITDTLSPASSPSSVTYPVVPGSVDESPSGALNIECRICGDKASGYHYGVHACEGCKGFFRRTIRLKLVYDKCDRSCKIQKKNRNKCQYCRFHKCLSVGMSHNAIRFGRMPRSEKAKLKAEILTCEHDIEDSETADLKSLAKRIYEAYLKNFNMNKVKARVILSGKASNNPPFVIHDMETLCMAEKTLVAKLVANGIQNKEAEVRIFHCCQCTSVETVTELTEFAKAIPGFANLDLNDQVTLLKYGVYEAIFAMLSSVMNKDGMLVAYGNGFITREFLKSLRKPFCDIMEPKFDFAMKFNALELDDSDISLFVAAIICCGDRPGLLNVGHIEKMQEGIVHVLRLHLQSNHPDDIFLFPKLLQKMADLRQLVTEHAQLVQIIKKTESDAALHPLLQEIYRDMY
Sequence of human Retinoid X Receptor beta (RXRb), RXRB (gene 6257) (P28702 whole entry, looked up, the tested form may be a part): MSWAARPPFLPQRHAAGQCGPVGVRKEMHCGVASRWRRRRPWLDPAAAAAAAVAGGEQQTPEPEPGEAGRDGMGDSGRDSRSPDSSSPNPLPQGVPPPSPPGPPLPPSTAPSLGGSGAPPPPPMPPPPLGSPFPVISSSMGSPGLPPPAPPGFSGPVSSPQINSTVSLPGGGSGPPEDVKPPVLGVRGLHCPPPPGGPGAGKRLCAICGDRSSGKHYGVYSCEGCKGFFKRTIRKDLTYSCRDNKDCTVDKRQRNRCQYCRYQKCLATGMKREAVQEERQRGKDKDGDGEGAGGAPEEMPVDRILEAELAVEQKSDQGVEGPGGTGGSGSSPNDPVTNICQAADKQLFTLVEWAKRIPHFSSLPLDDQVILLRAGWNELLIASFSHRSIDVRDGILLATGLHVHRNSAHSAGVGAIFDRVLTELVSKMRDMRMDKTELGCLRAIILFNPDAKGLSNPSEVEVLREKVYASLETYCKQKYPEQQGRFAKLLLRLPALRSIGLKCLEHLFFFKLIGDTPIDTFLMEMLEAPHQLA
Sequence of human RAR-related Orphan Receptor gamma (RORg), RORC (gene 6097) (P51449 whole entry, looked up, the tested form may be a part): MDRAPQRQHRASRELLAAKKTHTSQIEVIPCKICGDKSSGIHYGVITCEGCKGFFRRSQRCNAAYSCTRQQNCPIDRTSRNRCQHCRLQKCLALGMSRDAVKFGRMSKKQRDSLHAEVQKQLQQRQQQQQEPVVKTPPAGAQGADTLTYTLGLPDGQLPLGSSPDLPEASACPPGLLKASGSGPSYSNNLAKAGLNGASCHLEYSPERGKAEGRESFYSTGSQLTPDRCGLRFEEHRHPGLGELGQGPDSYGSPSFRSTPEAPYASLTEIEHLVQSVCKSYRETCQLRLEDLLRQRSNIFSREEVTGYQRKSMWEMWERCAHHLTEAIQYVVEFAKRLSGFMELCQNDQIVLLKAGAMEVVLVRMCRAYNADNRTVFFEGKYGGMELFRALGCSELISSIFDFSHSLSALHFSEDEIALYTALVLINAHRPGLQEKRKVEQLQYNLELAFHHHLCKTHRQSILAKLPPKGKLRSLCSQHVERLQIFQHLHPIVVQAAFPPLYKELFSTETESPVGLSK
Sequence of Nuclear receptor subfamily 1 group I member 2 (Homo sapiens) (O75469 whole entry, looked up, the tested form may be a part): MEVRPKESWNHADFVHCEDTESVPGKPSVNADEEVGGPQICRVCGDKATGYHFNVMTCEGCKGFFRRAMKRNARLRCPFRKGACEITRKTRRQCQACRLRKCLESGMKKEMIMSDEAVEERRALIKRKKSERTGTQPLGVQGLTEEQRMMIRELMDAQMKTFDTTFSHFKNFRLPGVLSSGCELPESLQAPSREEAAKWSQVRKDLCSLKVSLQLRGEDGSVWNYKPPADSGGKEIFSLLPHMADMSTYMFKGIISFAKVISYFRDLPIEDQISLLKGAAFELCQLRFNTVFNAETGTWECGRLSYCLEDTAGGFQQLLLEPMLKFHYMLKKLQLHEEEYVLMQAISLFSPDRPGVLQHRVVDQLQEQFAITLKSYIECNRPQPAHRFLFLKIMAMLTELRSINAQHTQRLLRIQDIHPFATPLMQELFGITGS

Take `COCC(C)OCC(C)O` (centres undefined): the call in test [1], in [2], in test [3], in test [4], in test [5] and in test [6] was inactive. For the same molecule, the outcome in test [7], in [8], in [9], in [10], in [11] and in test [12] was inactive.
As to `CC(O)CO` (centres undefined), the molecule was called inactive in test [13], in test [2], in test [14], in test [15], in [3] and in test [4]. Besides, the molecule was classed as inactive in test [5], in test [16], in test [17], in test [6], in test [7] and in test [8]. Moreover, the result in test [9], in [10], in test [11] and in test [12] was inactive.
Take `CCCCCCCCC(=O)O`: the AC50 in test [13] was 11.4 µM (active) and 41.6 µM (active); in test [18], 65.3 µM (active). The outcome in [2], in test [3], in test [5], in test [17], in [18] and in test [6] was inactive. Further, the outcome in test [7], in test [8], in test [9], in test [10], in test [11] and in test [12] was inactive.
For the molecule `Cc1cc(C)c(O)c(C)c1`, the molecule was called inactive in test [13], in test [2], in test [14], in [15], in test [3] and in test [4]. Further, the molecule was classed as inactive in test [19], in test [5], in [16], in [18], in test [6] and in test [7]. Also, the outcome in [8], in test [9], in test [10], in test [11] and in [12] was inactive.
